Here are results for 8 compounds from PubChem BioAssay (Tox21).

Assay [1] is described as follows: Nuclear factor erythroid 2-related factor 2/antioxidant responsive element (Nrf2/ARE) small molecule agonists: qHTS cell viability counter screen in human keratinocytes (AID 1919968; active means well fitted curve in the direction sought with a large enough effect in the repeat runs; an effect the other way counts as inactive or inconclusive; further: nearly all actives have a fitted effect of over 55% in size; further: potency means the concentration at half of the fitted maximal effect). A digest of the protocol: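 After a 5 h attachment period, ARE-reporter keratinocytes were dosed with compounds in DMSO and then cultured 23 h at 37 C. Cell viability came from CellTiter-Fluor signal read after a further 1 h.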
On the technique in general: Quantitative high-throughput screening tests each substance at several concentrations.

Assay [2] is described as follows: Nuclear factor erythroid 2-related factor 2/antioxidant responsive element (Nrf2/ARE) small molecule agonists: luciferase reporter gene qHTS assay in human keratinocytes (AID 1919969). Further: nearly all actives have a fitted effect of over 35% in size. Further: potency means the concentration at half of the fitted maximal effect. For orientation: A reporter such as luciferase makes a cellular process visible.
For assay [3], the target named is Gonadotropin-releasing hormone receptor (Homo sapiens) (UniProt P30968). Description: Human gonadotropin-releasing hormone receptor (GnRHR) small molecule agonists, calcium flux assay in GnRHR-HEK293 cells (AID 1920063). Further: nearly all actives have a fitted effect of over 35% in size. The essentials:
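We seeded human GnRHR-expressing HEK293 cells for 18 hours, loaded them with calcium dye for an hour at 37 C, added test compounds, and recorded fluorescence intensity kinetically for three minutes.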
For orientation: Calcium flux is commonly read through the fluorescence of an indicator in the cells.

The target of assay [4] is KiSS-1 receptor (Homo sapiens) (UniProt Q969F8). Description: Human kisspeptin (KISS1R) small molecule agonists, calcium flux assay in KISS1R-HEK293 cells (AID 1920064; active means well fitted curve in the direction sought with a large enough effect in the repeat runs; an effect the other way counts as inactive or inconclusive). The essentials:
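Kinetic calcium assay, 1 s sampling over 3 min at Ex/Em 480/540, in HEK293 cells engineered with human KISS1R; compounds delivered in DMSO after 1 h dye loading.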

The nature of assay [5]: G protein-coupled receptor (GPCR) small molecule agonists, calcium flux assay: HEK293 wild type cell line counter screen (AID 1920065). The essentials:
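Calcium-sensitive dye, loaded 1 h at 37 C into cells cultured 18 h, reports compound-evoked calcium release as fluorescence (Ex/Em 480/540), measured over 3 min. Agonist mode; 15-point titrations, triplicate.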

Assay [6] is described as follows: p53 small molecule agonists, cell-based qHTS assay with human liver microsomes: qHTS cell viability counter screen (AID 1963579). Further: nearly all actives have a fitted effect of over 45% in size. The essentials: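 p53RE-bla cells (4,000/well) were pre-incubated 5 h at 37 C, then given compounds in DMSO plus human liver microsomes (0.5 mg/mL final) and NADPH (0.5 mg/mL final) for 16 h at 37 C. Viability was read by CellTiter-Glo luminescence.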

The nature of assay [7]: p53 small molecule agonists, cell-based qHTS assay with rat liver microsomes: qHTS cell viability counter screen (AID 1963580). Further: nearly all actives have a fitted effect of over 45% in size. The essentials:
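Intracellular ATP, by CellTiter-Glo luminescence, defines viability. HCT-116 p53RE-bla cells, 4,000 per well, were compound-treated in the presence of rat liver microsomes and NADPH for 16 h at 37 C.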

Assay [8] is described as follows: p53 small molecule agonists, cell-based qHTS assay (AID 1963582; active means well fitted activation curve with a large enough effect in the signal ratio in the repeat runs, not every such curve was filed as active; the % refers to the signal ratio). A digest of the protocol:
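In this cell-based concentration-response screen, a p53 response element drives beta-lactamase; cells received DMSO-borne compounds after 5 h culture and were incubated a further 16 h before FRET substrate development.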

In assay [9] the target is 5-hydroxytryptamine receptor 2A (Homo sapiens) (UniProt P28223). Description: 5-hydroxytryptamine receptor 2A (HTR2A) small molecule antagonists, cell-based qHTS assay (AID 1963586). Further: nearly all actives have a fitted effect of over 45% in size. Further: potency means the concentration at half of the fitted maximal effect. A digest of the protocol: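 Antagonist-mode intracellular calcium assay: DOI (4 nM) added after 5 min compound pre-incubation at room temperature to dye-loaded HTR2A-CHO cells. Fluorescence followed for 3 min, sampled every second.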
Sequence of 5-hydroxytryptamine receptor 2A (Homo sapiens) (P28223 whole entry, looked up): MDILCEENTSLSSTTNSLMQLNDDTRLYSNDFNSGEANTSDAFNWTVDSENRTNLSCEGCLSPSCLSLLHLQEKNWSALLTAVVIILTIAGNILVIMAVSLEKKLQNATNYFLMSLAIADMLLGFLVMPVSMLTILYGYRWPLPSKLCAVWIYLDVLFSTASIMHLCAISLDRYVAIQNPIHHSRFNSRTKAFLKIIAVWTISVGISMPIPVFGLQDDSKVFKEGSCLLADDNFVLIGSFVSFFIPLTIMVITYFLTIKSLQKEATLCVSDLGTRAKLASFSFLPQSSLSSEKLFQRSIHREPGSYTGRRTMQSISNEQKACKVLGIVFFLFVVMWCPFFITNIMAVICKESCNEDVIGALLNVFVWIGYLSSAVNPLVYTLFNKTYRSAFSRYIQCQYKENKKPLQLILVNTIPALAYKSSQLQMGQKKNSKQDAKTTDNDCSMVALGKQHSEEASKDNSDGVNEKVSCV

Assay [10] has the same target. Description: 5-hydroxytryptamine receptor 2A (HTR2A) small molecule agonists, cell-based qHTS assay (AID 1963587). Further: nearly all actives have a fitted effect of over 30% in size. A digest of the protocol: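 Kinetic calcium-flux fluorescence (2 min, 1 sec intervals) after compound addition in agonist mode. HTR2A-CHO cells were cultured 18 h, then dye-loaded 1 h at 37 C.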
For assay [11], the target named is Muscarinic acetylcholine receptor M1 (Homo sapiens) (UniProt P11229). Description: Cholinergic receptor muscarinic 1 (CHRM1) small molecule agonists, cell-based qHTS assay (AID 1963589). Further: nearly all actives have a fitted effect of over 35% in size. The essentials: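 Measures agonist-induced intracellular calcium rise. Stable human CHRM1 CHO line, 1 h dye load at 37 C, compounds from DMSO, kinetic fluorescence read.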
Sequence of Muscarinic acetylcholine receptor M1 (Homo sapiens) (P11229 whole entry, looked up): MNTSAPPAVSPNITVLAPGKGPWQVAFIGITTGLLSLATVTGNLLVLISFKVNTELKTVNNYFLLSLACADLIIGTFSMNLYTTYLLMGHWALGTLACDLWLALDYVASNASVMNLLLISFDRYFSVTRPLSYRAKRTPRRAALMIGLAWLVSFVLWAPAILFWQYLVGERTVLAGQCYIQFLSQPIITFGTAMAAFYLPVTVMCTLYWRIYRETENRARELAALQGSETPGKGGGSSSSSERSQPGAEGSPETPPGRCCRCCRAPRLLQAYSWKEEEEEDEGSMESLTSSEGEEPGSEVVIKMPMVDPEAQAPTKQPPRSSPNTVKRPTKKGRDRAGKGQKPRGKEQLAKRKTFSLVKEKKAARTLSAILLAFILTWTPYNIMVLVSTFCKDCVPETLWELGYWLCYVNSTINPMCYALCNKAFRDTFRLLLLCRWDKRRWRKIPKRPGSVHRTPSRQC
Assay [12] is described as follows: cAMP Responsive Elements (CRE) small molecule agonists, cell-based qHTS assay (AID 1963590). A digest of the protocol: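 A CRE-responsive beta-lactamase reporter in HEK 293T cells was used. Treatment ran 3 h at 37 C; detection used LiveBLAzer B/G FRET substrate for 2 h at room temperature.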
Assay [13] in a line: cAMP Responsive Elements (CRE) small molecule antagonists, cell-based qHTS assay (AID 1963591; active means well fitted inhibition curve with a large enough effect in the signal ratio in the repeat runs, not every such curve was filed as active; the % refers to the signal ratio). The essentials: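 HEK293T cells carrying a CRE-driven beta-lactamase reporter receive compound and NKH477 (0.25 uM final) for 3 h. Fluorescence from LiveBLAzer B/G FRET substrate is read after 2 h at room temperature.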
Assay [14] has as its target Beta-2 adrenergic receptor (Homo sapiens) (UniProt P07550). The assay is described as follows: Adrenergic beta2 receptor (ADRB2) small molecule antagonists, cell-based qHTS assay (AID 1963592). Further: nearly all actives have a fitted effect of over 50% in size. Further: potency means the concentration at half of the fitted maximal effect. The essentials: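 Cells (CHO, stable ADRB2 overexpression) incubated 18-20hr at 37C; compounds added from DMSO; agonist mix (1nM isoproterenol, 100uM IBMX, 25uM Ro-20-1724) added; 0.5hr RT; d2-cAMP and anti-cAMP-cryptate added; 1hr RT; 665/615 nm read.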

The target of assay [15] is D(2) dopamine receptor (Homo sapiens) (UniProt P14416). Description: Dopamine D2 receptor (DRD2) small molecule antagonists, cell-based qHTS assay (AID 1963595; active means well fitted inhibition curve with a large enough effect in the signal ratio in the repeat runs, with a control signal flat; the % refers to the signal ratio). The essentials: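 Human DRD2 antagonist qHTS measuring cAMP by HTRF. The cells are exposed to compound for 10 min, then to NKH477 (200 nM) and quinpirole (12 nM) for 30 min at RT, with Ro20-1724 (0.1 mM) present throughout.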
Sequence of D(2) dopamine receptor (Homo sapiens) (P14416 whole entry, looked up): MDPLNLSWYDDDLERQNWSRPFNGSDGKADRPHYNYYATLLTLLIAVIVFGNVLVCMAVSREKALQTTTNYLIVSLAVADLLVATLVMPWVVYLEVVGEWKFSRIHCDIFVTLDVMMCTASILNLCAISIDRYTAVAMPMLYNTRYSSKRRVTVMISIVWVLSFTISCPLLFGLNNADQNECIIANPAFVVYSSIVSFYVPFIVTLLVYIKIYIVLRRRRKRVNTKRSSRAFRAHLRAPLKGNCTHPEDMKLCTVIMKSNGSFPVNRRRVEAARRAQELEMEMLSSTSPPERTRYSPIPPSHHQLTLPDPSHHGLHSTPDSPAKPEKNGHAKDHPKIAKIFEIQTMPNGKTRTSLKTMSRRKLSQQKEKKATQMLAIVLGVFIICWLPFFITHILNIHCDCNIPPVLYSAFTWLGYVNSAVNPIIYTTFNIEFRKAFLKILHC

Assay [16] in a line: p53 small molecule agonists, cell-based qHTS assay: qHTS cell viability counter screen (AID 1963581). Further: nearly all actives have a fitted effect of over 45% in size. A digest of the protocol: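 Following 5 h attachment, HCT-116 p53RE-bla cells took up compound for 16 h at 37 C; the reporter was read with B/G FRET substrate (2 h RT), and viability then via CellTiter-Glo ATP luminescence.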
In assay [17] the target is Muscarinic acetylcholine receptor M1 (Homo sapiens) (UniProt P11229). The assay is described as follows: Cholinergic receptor muscarinic 1 (CHRM1) small molecule antagonists, cell-based qHTS assay (AID 1963588). Further: nearly all actives have a fitted effect of over 40% in size. The essentials: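 CHRM1-CHO calcium-flux assay, antagonist mode. Cells were seeded 18 h, dye-loaded 1 h at 37 C and given compound for 5 min at RT, then acetylcholine was added at 50nM. FDSS fluorescence was read 3 min; 15 concentrations, three runs.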

In assay [18] the target is D(2) dopamine receptor (Homo sapiens) (UniProt P14416). The assay is described as follows: Dopamine D2 receptor (DRD2) small molecule agonists, cell-based qHTS assay (AID 1963594). Further: nearly all actives have a fitted effect of over 35% in size. Further: potency means the concentration at half of the fitted maximal effect. The essentials: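 cAMP accumulation in DRD2-HEK293 cells measured by HTRF after 1 h detection; compounds added 10 min before NKH477 (200nM […]) forskolin-analogue stimulation, 30 min at room temperature, with Ro20-1724 present at 0.1 mM final.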

The target in assay [19] is Beta-2 adrenergic receptor (Homo sapiens) (UniProt P07550). The assay is described as follows: Adrenergic beta2 receptor (ADRB2) small molecule agonists, cell-based qHTS assay (AID 1963593).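 Further: CHO cells stably overexpressing human ADRB2.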 A digest of the protocol: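 CHO cells stably over-expressing ADRB2 were plated overnight at 37C, then dosed with compounds plus a stimulation mix containing 100uM IBMX and 25uM Ro-20-1724 for 0.5hr at room temperature. cAMP was measured by HTRF competition, 1hr.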
Sequence of Beta-2 adrenergic receptor (Homo sapiens) (P07550 whole entry, looked up): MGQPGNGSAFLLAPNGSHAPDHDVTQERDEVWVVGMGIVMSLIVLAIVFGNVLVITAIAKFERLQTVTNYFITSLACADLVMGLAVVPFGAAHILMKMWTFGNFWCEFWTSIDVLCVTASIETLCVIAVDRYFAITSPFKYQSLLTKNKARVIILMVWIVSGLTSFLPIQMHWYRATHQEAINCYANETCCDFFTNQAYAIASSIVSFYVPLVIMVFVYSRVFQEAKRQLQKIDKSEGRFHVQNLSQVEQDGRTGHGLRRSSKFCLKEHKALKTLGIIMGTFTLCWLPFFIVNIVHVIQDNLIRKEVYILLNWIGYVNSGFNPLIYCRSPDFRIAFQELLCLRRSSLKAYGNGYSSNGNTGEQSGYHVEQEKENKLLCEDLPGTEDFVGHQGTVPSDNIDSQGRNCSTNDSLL

Assay [20] is described as follows: p53 small molecule agonists, cell-based qHTS assay with rat liver microsomes (AID 1963578). The essentials:
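p53RE-bla cells were exposed to compounds together with rat liver microsomes (0.5 mg/mL final) and NADPH (0.5 mg/mL final) for 16 h at 37 C, then read by LiveBLAzer beta-lactamase fluorescence after 2 h at room temperature.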

Records with an inconclusive call do not appear. Active and inactive are the calls of the source. Unless noted, the call rests on the fitted dose curve.

Sequence of Gonadotropin-releasing hormone receptor (Homo sapiens) (P30968 whole entry, looked up): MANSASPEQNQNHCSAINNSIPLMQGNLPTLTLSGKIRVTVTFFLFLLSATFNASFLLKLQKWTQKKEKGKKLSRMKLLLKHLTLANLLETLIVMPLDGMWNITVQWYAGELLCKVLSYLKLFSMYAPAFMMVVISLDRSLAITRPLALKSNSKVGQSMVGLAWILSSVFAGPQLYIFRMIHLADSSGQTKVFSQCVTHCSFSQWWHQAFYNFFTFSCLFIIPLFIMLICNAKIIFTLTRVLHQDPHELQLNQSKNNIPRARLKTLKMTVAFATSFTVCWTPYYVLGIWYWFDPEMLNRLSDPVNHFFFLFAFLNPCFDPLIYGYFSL
Sequence of KiSS-1 receptor (Homo sapiens) (Q969F8 whole entry, looked up): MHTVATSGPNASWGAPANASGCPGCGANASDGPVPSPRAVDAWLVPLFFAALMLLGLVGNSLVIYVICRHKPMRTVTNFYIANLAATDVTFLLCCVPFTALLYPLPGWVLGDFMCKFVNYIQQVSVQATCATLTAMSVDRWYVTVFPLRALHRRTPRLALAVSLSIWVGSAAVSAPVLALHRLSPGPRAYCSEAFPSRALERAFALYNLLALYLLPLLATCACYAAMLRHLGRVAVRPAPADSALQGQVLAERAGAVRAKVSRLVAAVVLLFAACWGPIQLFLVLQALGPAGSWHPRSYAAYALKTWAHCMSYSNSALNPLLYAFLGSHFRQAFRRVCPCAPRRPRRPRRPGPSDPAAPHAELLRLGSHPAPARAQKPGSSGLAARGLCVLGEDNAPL

For the compound `CN1CCN(C2=Nc3cc(F)ccc3Cc3ccccc32)CC1`, the Potency entry in [1], in assay [2], in assay [3], in assay [6], in assay [7] and in [8] was “inactive” each time. The Potency entry in assay [10], in assay [11], in [12], in assay [13] and in [15] was “inactive” in each case. Besides, the result in assay [4] and in assay [5] was inactive. The values for the Potency in assay [9] and in [14] were 0.0231 µM (active) and 29.8 µM (active), respectively.

`CC(C)C(=O)Nc1cccc(C(F)(F)F)c1`: the Potency entry in assay [1], in assay [2], in assay [3], in [7], in [16] and in assay [8] was “inactive” throughout. Moreover, the Potency entry in assay [9], in [10], in [17], in [11], in assay [12] and in assay [13] was “inactive” throughout. In addition, the Potency entry in [14] and in assay [15] was “inactive” in each case. Besides, the result in assay [4] and in assay [5] was inactive.

As to `CC(CCc1ccccc1)NCC(O)c1ccc(O)c(C(N)=O)c1` (stereo unspecified), the Potency result in assay [1], in assay [2], in assay [3], in [6], in assay [7] and in [12] was “inactive” each time. In addition, the Potency entry in [13] and in assay [15] was “inactive” each time. The outcome in assay [4] and in assay [5] was inactive. The Potency in assay [18] is 3.31 µM (active).

As for `CC1=C(C(=O)OC(C)C)C(c2cccc([N+](=O)[O-])c2)C(C(=O)OC2CN(C(c3ccccc3)c3ccccc3)C2)=C(N)N1` (stereo unspecified), the Potency in [1] was 8.41 µM (active). The Potency entry in assay [2], in [3], in assay [6], in [7], in [9] and in assay [10] was “inactive” in each case. Further, the Potency result in assay [17], in [11], in [14], in assay [19], in [18] and in assay [15] was “inactive” each time. For the same compound, the result in assay [4] and in assay [5] was inactive.

Regarding `NC(=O)C(=O)N/N=C/c1ccc([N+](=O)[O-])o1`, the Potency result in assay [1], in assay [3], in assay [6], in assay [7], in [8] and in assay [10] was “inactive” in each case. The Potency result in assay [11], in assay [12], in assay [13], in assay [14], in assay [19] and in assay [15] was “inactive” throughout. For the same compound, in assay [2], the Potency is 29.8 µM (active). Besides, the result in [4] and in assay [5] was inactive.

`C=CCCCCCCCCC=O`: the Potency entry in [1], in assay [2], in assay [3], in assay [6], in assay [7] and in assay [8] was “inactive” in each case. Further, the Potency entry in assay [10], in [17], in assay [11], in assay [14], in assay [18] and in [15] was “inactive” each time. Further, the outcome in assay [4] and in assay [5] was inactive.

Consider `Cc1cc(N)c(S(=O)(=O)O)cc1Cl`, for which the Potency result in [1], in assay [2], in assay [3], in [20], in assay [6] and in [7] was “inactive” throughout. The Potency entry in assay [16], in assay [8], in assay [9], in assay [10], in assay [17] and in [11] was “inactive” in each case. For the same compound, the Potency entry in assay [12], in assay [13], in assay [14], in assay [18] and in assay [15] was “inactive” each time. Besides, the outcome in assay [4] and in [5] was inactive.

Regarding `Oc1c(Br)cc(Br)c2cccnc12`, the Potency is 2.66 µM (active) in [1] and 0.841 µM (active) in assay [2]. In addition, the Potency result in assay [3], in assay [6], in [7], in assay [8], in [9] and in assay [10] was “inactive” throughout. Moreover, the Potency result in [17], in assay [11], in assay [13], in assay [14], in assay [18] and in assay [15] was “inactive” in each case. In addition, the outcome in assay [4] and in assay [5] was inactive.
